Source: PubChem (National Center for Advancing Translational Sciences (NCATS))
G9a block: G9a (human) methyltransferase inhibition; G9a H3K9 monomethylation, AlphaScreen, 2 h; Potency, µM (top dose mostly 102 µM), without a hit: top-dose activity, negative = inhibition, most hits filed as inhibitors; actives 8.8% (n = 350,000); AID 504332; further: potency means the concentration at half of the fitted maximal effect; on the % scale 0 is the no-effect control and ±100 the full control effect; nearly all actives have a fitted effect of over 75% in size
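Quantitative HTS format: methyltransferase activity on a biotin-tagged H3K9 peptide is measured by AlphaScreen, using a rabbit anti-monomethyl-H3K9 antibody with streptavidin donor and anti-IgG acceptor beads. Final levels are 20 nM enzyme, 500 nM peptide, 20 uM SAM; 2 h RT.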
PI5P4Ka inh: blocks human PI5P4K alpha kinase activity | P48426 | PI5P4Kalpha enzyme, ADP-Glo luminescence, 60 min; hits give low values | max response, % | actives 1.2% (n = 330,000); active means max response of -50% or lower; inconclusive means between -30% and -50%; inactive means -30% or higher; further: value at the top dose of about 77 µM; on the % scale 0 is the no-effect control and ±100 the full control effect
Target sequence (P48426 whole entry, looked up): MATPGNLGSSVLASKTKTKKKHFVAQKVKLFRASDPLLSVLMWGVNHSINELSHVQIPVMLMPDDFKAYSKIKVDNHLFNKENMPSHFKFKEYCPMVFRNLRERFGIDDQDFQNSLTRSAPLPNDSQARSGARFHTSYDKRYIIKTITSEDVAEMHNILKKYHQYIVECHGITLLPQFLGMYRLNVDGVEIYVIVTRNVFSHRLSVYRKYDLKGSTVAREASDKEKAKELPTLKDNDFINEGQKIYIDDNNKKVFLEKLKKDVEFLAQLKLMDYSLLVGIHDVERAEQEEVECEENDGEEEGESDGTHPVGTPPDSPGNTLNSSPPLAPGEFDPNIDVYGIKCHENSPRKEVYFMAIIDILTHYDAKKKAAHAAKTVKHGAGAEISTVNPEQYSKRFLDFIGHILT
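Enzyme plus substrate dispensed, test compounds pinned in, then ATP (5 microM final) added. After 60 min at RT, ADP-Glo reagent 1 for 45 min and reagent 2 for 30 min preceded luminescence imaging.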
JMJD2A Tudor inh: JMJD2A Tudor domain (human) inhibition; actives 4.4% (n = 390,000); AID 504339; Potency, µM (highest dose often 114 µM), for the others: at the highest dose activity change, negative = inhibition, usual class: inhibitors; AlphaScreen JMJD2A-Tudor / H3K4me3 peptide binding; O75164; further: potency means the concentration at half of the fitted maximal effect; on the % scale 0 is the no-effect control and ±100 the full control effect; nearly all actives have a fitted effect of over 50% in size
HP1b chromo inh: inhibitors of HP1-beta chromodomain binding to methylated histone tails; P83916; AlphaScreen HP1-beta / biotin-H3K9me3 peptide binding; Potency, µM (series often up to 114 µM), without a hit: top-dose activity change, negative = inhibition, hits mostly inhibitors; actives 0.56% (n = 390,000); further: potency means the concentration at half of the fitted maximal effect; nearly all actives have a fitted effect of over 70% in size
Target sequence (P83916 whole entry, looked up): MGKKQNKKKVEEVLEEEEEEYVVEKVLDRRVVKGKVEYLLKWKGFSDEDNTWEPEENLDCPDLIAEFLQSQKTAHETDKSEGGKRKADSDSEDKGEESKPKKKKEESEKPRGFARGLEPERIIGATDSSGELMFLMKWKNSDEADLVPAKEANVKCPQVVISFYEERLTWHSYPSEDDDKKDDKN
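HP1-beta protein (50 nM final) preincubated 30 min at room temperature with biotinylated H3(1-18)K9me3 peptide (50 nM) in PBS pH 7.4, 0.01% Tween-20, then compound added for 30 min. AlphaScreen streptavidin donor/nickel chelate acceptor beads (10 ug/mL final), 30 min dark, luminescence read.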
BAZ2B block: blocks human BAZ2B. actives 4.4% (n = 360,000). Q9UIF8. Potency, µM (highest dose often 114 µM), for inactives: at the highest dose activity change, negative = inhibition, actives largely listed as inhibitors. AlphaScreen BAZ2B-H3K14Ac peptide displacement; further: potency means the concentration at half of the fitted maximal effect; on the % scale 0 is the no-effect control and ±100 the full control effect; nearly all actives have a fitted effect of over 60% in size
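AlphaScreen displacement of biotin-H3(5-23)K14Ac peptide (50 nM final) from BAZ2B (50 nM final) in PBS pH 7.4, 0.01% Tween-20; complex preformed 30 min RT, then compounds (top 110 uM) 30 min RT, beads 20 min dark.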
L3MBTL1 inh: blocks human L3MBTL1. AlphaScreen L3MBTL1–H3K9me1 peptide binding. Potency, µM (highest dose often 57.1 µM), for the others: at the highest dose activity, negative = inhibition, usual class: inhibitors. actives 0.66% (n = 230,000); further: potency means the concentration at half of the fitted maximal effect; on the % scale 0 is the no-effect control and ±100 the full control effect; nearly all actives have a fitted effect of over 60% in size
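L3MBTL1 50 nM + b-AHA-H3(1-15)K9me1 75 nM, 30 min RT; compound added, 30 min RT; streptavidin donor/Ni-chelate acceptor beads 10 ug/mL each final, 30 min RT dark; AlphaScreen read.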
* marks the source's active call; other numbers are inactive results; ? = inconclusive; . = no result given; ! = not confirmed by another sample; [ ] = another dose, or the depositor's remark. This is a sample that favours compounds with a hit; in the whole collection about 11% have one here. Unless noted, the call rests on the fitted dose curve; in most records, active means well fitted inhibition curve with a large enough effect; inconclusive means small, poorly fitted or top-dose-only effect; inactive means no such curve, though single readings can be large or run the other way.

SMILES	G9a block	PI5P4Ka inh	JMJD2A Tudor inh	HP1b chromo inh	BAZ2B block	L3MBTL1 inh
COc1ccccc1CNC(=O)CCc1c(C)nn(-c2ccc(N3CCCC3)nn2)c1C	-1.5%[59 µM]	.	-7.0%	51.6%	-19.2%	.
CC(C)=CCc1c2c(c3occ(-c4ccc(O)c(O)c4)c(=O)c3c1O)C=CC(C)(C)O2	.	63.8	22.4µM*	?	.	.
CCOC(=O)C1=C(O)C(=O)N(CCCn2ccnc2)C1c1ccc(OC)cc1 (stereo unspecified)	44.7µM*	.	.	.	-36.1%	6.6%
COC(=O)c1ccc(Cn2c(=O)cc(C(F)(F)F)c3c(C)nn(C)c32)cc1	32.4%[59 µM]	.	4.3%	44.0%	-12.3%	.
CCOc1ccc(CN2CCNC(=O)C2CC(=O)NCc2cc(C)n(C)n2)cc1 (stereo unspecified)	39.8µM*	0.0	-17.2%	57.9%	-22.7%	.
CCN(Cc1ccccc1)S(=O)(=O)c1cc(C(=O)Nc2cc(Cl)cc(Cl)c2)ccc1F	12.1%[59 µM]	.	-17.1%	19.5%	2.4%	.
COc1ccc(Cn2c3nc4ccccc4nc3c3c(=O)n(Cc4ccco4)c(C)nc32)cc1	?	.	.	.	50.1µM*	.
CCCCCCCCCCCCCCCC[N+](C)(C)Cc1ccccc1	-37.7%[12.7 µM]	.	.	.	.	.
C/C(=N/NS(=O)(=O)c1ccccc1)c1c[nH]c2ccccc12	22.4µM*	-11.8	-17.2%	43.1%	-25.9%	.
CCCCN(CC)C(=O)Cn1nc(C)c2c(C)n(-c3ccccc3)nc2c1=O	-2.6%[59 µM]	.	1.0%	28.2%	-10.6%	.
Cc1c(C=Nc2ccc(S(=O)(=O)N(C)C)cc2)c(O)[nH]c(=O)c1C#N	.	-90.2*	-7.6%	16.0%	.	.
CCOc1ccc(S(=O)(=O)N/N=C2/CCCC(=O)C2)cc1	10µM*	-3.1	-26.0%	25.9%	0.7%	11.9%
C=CCNc1nc2c3ccccc3n(C(C)=O)c2s1	31.6µM*	-2.3	?	-2.3%	?	-1.9%
C#CCOCCOCCOCCNc1nc(N2CCN(C(=O)CCCCCCCCCCNC(=O)[C@H]([C@@H](C)CC)n3cc(CCCCCN)nn3)CC2)nc(N2CCN(C(=O)CCCCCCCCCCNC(=O)[C@@H]([C@H](C)CC)n3cc(CCCCCN)nn3)CC2)n1	-1.5%[2.33 µM]	.	.	.	50.1µM*	-10.5%
COc1ccc(C2=CC(=O)OC3(CCCC3)O2)cc1	44.7µM*	1.2	0.7%	18.8%	?	.
COc1ccc2c(c1)NC(C)(C)C=C2C	39.8µM*	?	63.1µM*	44.7µM*	39.8µM*	-20.9%
CN(C)c1ccc(-c2nc(-c3ccco3)no2)cc1[N+](=O)[O-]	7.0%[59 µM]	.	-11.9%	30.7%	-16.0%	.
Cc1ccc(CNC(=O)c2cc3c(-c4ccc(Cl)cc4)nn(C)c3s2)o1	50.1µM*	-6.5	-12.4%	31.3%	-0.4%	.
Cc1ccc(-n2ncc(C(=O)NCc3ccco3)c2C2CCN(C(=O)OC(C)(C)C)CC2)cc1C	?	.	?	-3.1%	-10.2%[57.1 µM]	.
Cc1ccccc1NC(=O)c1cc2c(-c3ccccc3)nn(-c3ccccc3)c2s1	-0.4%[59 µM]	.	-13.1%	40.0%	-2.4%	.
Cc1cc(C)n(C(=O)c2cc([N+](=O)[O-])cc([N+](=O)[O-])c2)n1	70.8µM*	-0.5	-36.2%	-25.3%	?	-5.8%
COc1ccc(O[C@H]2C=C[C@@H](c3ccccc3)O[C@@H]2CO/N=C(\C)CCN2CCc3nc(-c4ccccc4)c(-c4ccccc4)cc3C2)cc1	31.6µM*	.	.	.	-37.7%	-6.8%
Cc1ccc(/C=C/C(=O)c2ccccc2)cc1	1.3%[12.7 µM]	.	61.5%	.	67.1%	.
CCC(=O)N1CCc2cc(S(=O)(=O)CCC(=O)N3CCN(c4ccccc4Cl)CC3)ccc21	0.6%[59 µM]	.	-7.0%	7.5%	.	.
Cc1ncc(N=Nc2ccccc2Cl)c(-c2ccccc2)n1	?	3.0	50.1µM*	15.8µM*	11.2µM*	?
SMILES	G9a block	PI5P4Ka inh	JMJD2A Tudor inh	HP1b chromo inh	BAZ2B block	L3MBTL1 inh
CN1C/C(=C/c2ccncc2)C(=O)/C(=C/c2ccncc2)C1	50.1µM*	0.9	0.0%	35.7%	-34.9%	.
COC(=O)c1ccccc1NC(=O)CSc1cc(-c2ccccc2)nc(C)n1	10.1%[59 µM]	.	8.6%	43.4%	-3.5%	.
C/C(N)=C(/C#N)C(=O)CSc1nnc(Nc2cccc(C)c2C)s1	?	-24.1	-20.0%	18.1%	?	-1.6%
CN(C)S(=O)(=O)c1ccc(Cl)c(NC(=O)CN2CCc3ccccc3C2)c1	44.7µM*	2.6	-14.0%	55.0%	-38.6%	-5.7%
Clc1ccccc1-c1nc(/C=N/N2CCOCC2)c2ccccn12	28.2µM*	-8.8	?	?	.	-14.6%
COc1cc(/C=N/NC(=O)CC#N)cc(Br)c1O	0.7%	?	35.5µM*	?	50.1µM*	?
CN1CCN(Cc2ccc(-c3ccc(Cl)cc3)o2)CC1	?	.	-35.3%	16.6%	?	.
COC1=CC(=O)OC12CCCCC2	-0.7%[12.7 µM]	9.8	31.7%	41.3%	9.5%	.
COC/C=C/C1=CC2=CC(=O)C(C)(OC(=O)c3cnc4ccccc4n3)C(=O)C2=CN1c1ccc(OC)cc1 (stereo unspecified)	.	-28.6	?	-21.3%	.	.
CCOC(=O)N1CCN([N+]([O-])=NOc2cc(O/N=[N+](\[O-])N(CC)CC)c([N+](=O)[O-])cc2[N+](=O)[O-])CC1	.	.	-24.1%	18.2%	.	.
Cc1cc(C)n2c(SCC(=O)NCc3ccc4c(c3)OCO4)nnc2n1	11.2µM*	-12.0	79.4µM*	-21.7%	-1.1%	.
COc1ccc(-c2nc(SCC(=O)N3CCC(C)CC3)n[nH]2)cc1	-9.3%[59 µM]	.	-14.0%	41.4%[57 µM]	2.5%	.
O=C(Cc1ccccc1)N/N=C/C=C/c1cccc([N+](=O)[O-])c1	80.8%[59 µM]	7.5	-8.5%	32.9%	-27.2%	0.7%
Cc1ccc(C(=O)CSc2ncnc3sc4c(c23)CCCC4)cc1	-8.8%	.	3.5%	24.3%	-2.3%	4.1%
Cc1cc(-c2ccccc2C(=O)NC2CCCCC2)on1	.	-4.7	5.0%	8.8%	-2.7%	5.2%
CC(C)CN(CCNC(=O)CC1Oc2ccccc2NC1=O)CC(C)C (stereo unspecified)	?	5.9	-22.1%	40.1%	-4.1%	.
CCN(CC)c1ccc(/C=N/NC(=O)OC)c(O)c1	?	13.1	-28.0%	8.6%	-38.9%	.
O=S(c1cc(Cl)cc(Cl)c1O)c1cc(Cl)cc(Cl)c1O	?	-50.7*	.	.	.	.
CCC(=O)Nc1ccc(C(=O)CN2CCC(C)CC2)cc1	10µM*	.	.	.	-7.2%	.
Nc1cc2c([N+](=O)[O-])cccc2o1	2.9%[2.33 µM]	-24.8	-22.2%	-24.1%	56.2µM*	-4.3%
COc1ccc(Cl)cc1NC(=O)C/C(C)=N/NC(=O)c1ccc(O)cc1	70.8µM*	0.1	-12.2%	30.4%	-28.1%	-10.7%
NS(=O)(=O)c1ccc(N=NN2CCCCC2)cc1	?	7.9	-17.3%	8.8%	0.2%	4.6%
